Assay [1] in a line: AP1 Signaling Pathway (AID 357; active = well fitted curve in either direction with a large enough effect, not every such curve was filed as active;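 also: ME-180 reporter cells stimulated with EGF at its EC50 level; % is scaled to controls: 0 for no effect and ±100 for the full control effect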). The method in brief:
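Titration-series screen for positive or negative modulators of EC50 EGF-induced signaling in ME-180 cells carrying an AP-1-driven beta-lactamase reporter. After 5 hours at 37 degrees Celsius, CCF4 460nm/530nm emission ratio gave %Activity; AC50 values derived.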

Assay [2] is described as follows: NFAT Signaling Pathway (AID 444; active = well fitted curve in either direction with a large enough effect, not every such curve was filed as active;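 also: carbachol stimulus at about its EC50 of 1 µM final; % is scaled to controls: 0 for no effect and ±100 for the full control effect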). The method in brief:
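Jurkat cells carrying an NFAT-driven β-lactamase reporter and co-transfected muscarinic M1 receptor were treated with compound plus carbachol (1 uM final, an EC50 level) for 5 h at 37 °C. CCF4 loading followed for 1 h at RT; 460/530 nm ratio gave %activity.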

The nature of assay [3]: Cell Viability - BJ (AID 421).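 Also: potency is read from the fitted curve at half-maximal effect; cells exposed to compound for 40 hours at 37 °C before readout.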 As to conditions: BJ fibroblast viability, qHTS. The method in brief:
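Luminescent ATP signal (CellTiter-Glo, 20 min at room temperature) served as the read-out of viable BJ cells after 40 hours of compound treatment. Responses were scaled between DMSO and 100 uM tamoxifen, and AC50 values were obtained by Hill modeling.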

Assay [4] in a line: Cell Viability - Jurkat (AID 426;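 active = dose-dependent loss of cell ATP signal giving a full or clear fitted curve, ranked by lower potency value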;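 also: potency is read from the fitted curve at half-maximal effect; cells exposed to compound for 40 hours at 37 °C before ATP read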). To be noted: qHTS. Summed up:
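Seed 5000 Jurkat E6-1 cells/well; add compound; incubate 40 hr at 37 °C; add CellTiter-Glo; wait 20 min at room temperature; read luminescence. Fit concentration-response with Hill equation for AC50.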
In general terms: Quantitative high-throughput screening tests each substance at several concentrations.

Assay [5] in a line: Cell Viability - Hek293 (AID 427;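 active = compounds whose dose-response curve shows a full or clear partial loss of cell viability, called from curve shape rather than a numeric limit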;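 also: potency is read from the fitted curve at half-maximal effect; cells exposed to compound for 40 hours at 37 °C before reading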). As to conditions: qHTS. Summed up: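 Luminescent ATP read-out (CellTiter-Glo, 20 min RT) after 40 hr compound exposure at 37 °C in complete medium. Signal normalized to DMSO (basal) and 100 uM tamoxifen (100% inhibition); concentration-response fitted with the standard Hill equation to give AC50.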
Assay [6] is described as follows: Cell Viability - HepG2 (AID 433).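 Also: potency is read from the fitted curve at half-maximal effect; potency for ATP loss meaning cytotoxicity.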 To be noted: qHTS. Summed up:
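HepG2 cells, 1500 per well, treated 40 hr at 37 °C in complete medium; viability from intracellular ATP by CellTiter-Glo luminescence. Normalized to DMSO and 100 uM tamoxifen; AC50 from Hill fit of qHTS concentration-response.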

The nature of assay [7]: Cell Viability - MRC5 (AID 434).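 Also: potency is read from the fitted curve at half-maximal effect; cells exposed to compound for 40 hours at 37 °C; potency reflects cytotoxicity seen as loss of intracellular ATP.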 To be noted: MRC5 lung fibroblast viability, qHTS. Summed up:
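MRC5 normal human lung fibroblasts (1500/well) were treated with compounds for 40 hr at 37 °C in complete medium, and viable cells were measured as intracellular ATP by CellTiter-Glo luminescence. AC50 came from Hill fits, normalized to DMSO and 100 uM tamoxifen.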

Assay [8] can be described thus: Cell Viability - SK-N-SH (AID 435).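 Also: potency is read from the fitted curve at half-maximal effect; compound exposure lasted 40 h at 37 °C.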 As to conditions: SK-N-SH neuroblastoma cell viability qHTS. The method in brief: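 SK-N-SH neuroblastoma cells (1500/well) treated 40 h at 37 °C in complete medium; viability read as cellular ATP by CellTiter-Glo luminescence. Normalized to DMSO and 100 uM tamoxifen; AC50 from Hill fits of qHTS concentration-response.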
Assay [9] addresses Cytochrome P450 1A2 (Homo sapiens) (UniProt P05177). Nature of the assay: p450-cyp1a2 (AID 410). Also: potency is read from the fitted curve at half-maximal effect.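 As to activity change, negative = inhibition: -100% = full effect of reference inhibitor.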 Summed up: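 Inhibition was calculated relative to 57 uM furafylline (full inhibition). The reaction used human CYP1A2 at 20nM with Luciferin-ME at its Km, 100uM, driven by an NADPH-regenerating system for 60 min at room temperature.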
Assay [10] deals with Lysosomal acid glucosylceramidase (Homo sapiens) (UniProt P04062). Nature of the assay: Glucocerebrosidase-p2 (AID 348; in the data active = potency below about 10 µM; also: potency is read from the fitted curve at half-maximal effect). To be noted: purified GBA, blue fluorogenic substrate, 40 min. Summed up:
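Compounds titrated from 0.6 nM upwards against 0.2 nM enzyme in pH 5.9 citric acid/KH2PO4, taurocholate, tween-20; blue fluorogenic substrate 80 uM, 40 min room temperature, stopped and read Ex 365/Em 440 for AC50.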

SMILES strings stand for the structures. Values joined by “and” are separate entries in the source; they are usually repeats but may differ in a detail not shown here. Equal entries are not always repeated. Unmarked numbers belong to inactive results. Results filed as inconclusive are left out. Active and inactive are the calls of the source. Unless noted, calls follow the shape of the full dose curve.

Chain of Cytochrome P450 1A2 (Homo sapiens) (P05177 whole entry, looked up): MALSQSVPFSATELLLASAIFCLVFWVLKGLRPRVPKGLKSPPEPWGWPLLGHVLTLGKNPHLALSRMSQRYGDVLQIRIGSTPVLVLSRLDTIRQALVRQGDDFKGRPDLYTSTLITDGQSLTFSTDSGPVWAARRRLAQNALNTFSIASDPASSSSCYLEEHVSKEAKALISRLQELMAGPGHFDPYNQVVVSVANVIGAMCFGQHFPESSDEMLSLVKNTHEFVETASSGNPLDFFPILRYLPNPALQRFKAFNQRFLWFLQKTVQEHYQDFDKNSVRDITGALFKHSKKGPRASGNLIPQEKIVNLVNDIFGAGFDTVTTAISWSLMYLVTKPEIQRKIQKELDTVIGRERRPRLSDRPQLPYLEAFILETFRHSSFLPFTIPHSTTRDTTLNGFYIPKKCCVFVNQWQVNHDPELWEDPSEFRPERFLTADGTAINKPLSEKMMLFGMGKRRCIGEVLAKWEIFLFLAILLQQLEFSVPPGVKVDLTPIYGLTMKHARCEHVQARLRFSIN
Chain of Lysosomal acid glucosylceramidase (Homo sapiens) (P04062 whole entry, looked up): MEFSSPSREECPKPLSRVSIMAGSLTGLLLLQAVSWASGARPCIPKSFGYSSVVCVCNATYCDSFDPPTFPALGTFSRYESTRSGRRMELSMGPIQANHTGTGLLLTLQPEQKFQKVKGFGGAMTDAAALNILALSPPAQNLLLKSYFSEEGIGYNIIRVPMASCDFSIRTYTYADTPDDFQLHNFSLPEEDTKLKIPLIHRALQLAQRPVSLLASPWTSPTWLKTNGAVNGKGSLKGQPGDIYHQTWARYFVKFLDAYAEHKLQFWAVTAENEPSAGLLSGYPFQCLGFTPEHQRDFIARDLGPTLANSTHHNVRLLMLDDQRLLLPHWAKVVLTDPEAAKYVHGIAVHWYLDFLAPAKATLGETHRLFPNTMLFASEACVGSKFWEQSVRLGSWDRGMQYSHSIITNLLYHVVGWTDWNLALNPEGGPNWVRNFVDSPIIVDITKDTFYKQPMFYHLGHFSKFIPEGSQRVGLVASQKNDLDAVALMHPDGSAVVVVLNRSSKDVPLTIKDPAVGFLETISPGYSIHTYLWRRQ

For `CC(C)CCNC(=O)[C@H](CC(C)C)NC(=O)[C@H]1O[C@@H]1C(=O)O`, the call in assay [1] and in [2] was inactive.
As to `C=Cc1ccccc1`, the Potency in [3], in assay [4], in assay [5], in [6], in assay [7] and in assay [8] was above 92 µM throughout.
For the compound `CCc1ccccc1OC[C@@H](O)CN[C@H]1CCCc2ccccc21`, in [9], the Potency is 12.6 µM (active).
For the compound `O=C(O)c1cc2ccccc2c(Cc2c(O)c(C(=O)O)cc3ccccc23)c1O`, the Potency in assay [10] was above 11.4 µM. Moreover, the activity change, negative = inhibition is 13.4% [at 7.69 µM] in assay [1], -4% [at 2.29 µM] in assay [9] and 6.69% [at 7.69 µM] in assay [2].
Turning to `O=C(O)CC(O)(CC(=O)O)C(=O)O`, the Potency was above 92 µM in [3]; 58 µM (active) in [4]; above 92 µM in assay [5]; above 92 µM in assay [6]; above 92 µM in assay [7]; above 92 µM in assay [8].
Regarding `CN(C)Cc1ccccc1`, the Potency in [3], in [4], in assay [5], in assay [6], in assay [7] and in assay [8] was above 92 µM each time.
In the case of `Cc1ccc(OC[C@H](O)[C@H](C)NC(C)C)c2c1CCC2`, the compound was called inactive in [1] and in [2]. In assay [9], the Potency was 1.58 µM (active) and 398 nM (active).
As to `NCCCC(=O)O`, the call in assay [1] and in assay [2] was inactive. Also, in assay [9], the Potency result was “inactive”.
On to `COc1ccc2[nH]c(=O)c3c(c2c1)OC(C)(C)C=C3`, for which the Potency in assay [9] was 0.316 µM (active).
For `CN(C)CCCn1cc(C2=C(c3c[nH]c4ccccc34)C(=O)NC2=O)c2ccccc21`, the Potency in assay [9] is 7.94 µM (active).

The values above are taken from PubChem BioAssay (NCATS).
